# Test results as given in PubChem BioAssay (NCI).
# This is part of a sample that, as a whole, favours compounds with a hit. Of some 83,000 tested, about 20% had one in any assay.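 Negative percent growth values reflect cell death: -40 means 40% of the cells present at the start died, and -100 means all died.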 Values without a mark were called inactive. Calls of active or inactive are those of the source. Rule for the calls: active = growth percent below 10; inactive = the rest.
# What was measured:
# Assay in all cases: NCI-60 one-dose screen, 48 h (100 = growth as untreated, 0 = no growth, -100 = all killed)
# Conditions in all cases: 10 µM unless noted
# NCI-H23 lung = test system: NCI-H23 lung
# NCI-H226 lung = test system: NCI-H226 lung
# NCI-H322M lung = test system: NCI-H322M lung
# HOP-62 NSCLC = test system: HOP-62 NSCLC
# NCI-H460 lung = test system: NCI-H460 lung
# NCI-H522 lung = test system: NCI-H522 lung
# A549/ATCC NSCLC = test system: A549/ATCC NSCLC
# 786-0 renal = test system: 786-0 renal
# COLO 205 colon = test system: COLO 205 colon
# DU-145 prostate = test system: DU-145 prostate
# K-562 leukemia = test system: K-562 leukemia
# MALME-3M melanoma = test system: MALME-3M melanoma
# MDA-MB-231 breast = test system: MDA-MB-231 breast
# RXF 393 renal = test system: RXF 393 renal
# SF-268 CNS = test system: SF-268 CNS
# SF-295 CNS = test system: SF-295 CNS
# SF-539 CNS = test system: SF-539 CNS
# UACC-257 melanoma = test system: UACC-257 melanoma
# M14 melanoma = test system: M14 melanoma
Structure (SMILES),growth (NCI-H23 lung),growth (NCI-H226 lung),growth (NCI-H322M lung),growth (HOP-62 NSCLC),growth (NCI-H460 lung),growth (NCI-H522 lung),growth (A549/ATCC NSCLC),growth (786-0 renal),growth (COLO 205 colon),growth (DU-145 prostate),growth (K-562 leukemia),growth (MALME-3M melanoma),growth (MDA-MB-231 breast),growth (RXF 393 renal),growth (SF-268 CNS),growth (SF-295 CNS),growth (SF-539 CNS),growth (UACC-257 melanoma),growth (M14 melanoma)
CC(NC(=O)c1ccccc1)C(=O)Nc1ccccc1 (stereo not drawn),105%,104%,127%,103%,118%,99.6%,96.3%,105%,106%,118%,91.4%,145%,115%,118%,108%,125%,97.2%,103%,103%
Oc1ccccc1-c1nnc(COc2ccc(Cl)cc2Cl)o1,57%,66.2%,52.6%,40.6%,28.3%,1.97% (active),54.5%,44.7%,67%,48.1%,44.5%,68.3%,48.2%,63.5%,8.59% (active),47.4%,52.1%,58.9%,42.5%
NS(=O)(=O)c1ccc(CCn2c(SCC(=O)N/N=C/c3ccccc3O)nc3ccccc3c2=O)cc1,65.4%,51.1%,77.5%,44.4%,23.1%,8.06% (active),53.9%,41.7%,49.9%,42.7%,9.2% (active),62.3%,63.4%,46.7%,55.8%,39.7%,25.6%,55.6%,41.5%
Clc1nnc2c3ccccc3ccn12,113%,77.8%,119%,98.5%,105%,103%,102%,99.3%,103%,105%,102%,135%,118%,97.6%,97.6%,104%,109%,105%,106%
CC1CCN(CCCCCOc2ccc3oc4ccc(Cl)cc4c(=O)c3c2)CC1,73.6%,94.7%,79.8%,77.1%,26.6%,52.9%,47.5%,45.8%,21.7%,78.9%,9.6% (active),81.6%,48%,71%,77.5%,78.7%,74.6%,5.99% (active),-54% (active)
CS(=O)(=O)c1ccc(C(=O)N/N=C/c2ccccc2Cl)cc1,94.8%,97.4%,99.2%,87.3%,101%,96.4%,78.4%,97.2%,90.9%,98.8%,67.5%,100%,93.6%,117%,100%,103%,101%,64.5%,91.9%
CCN1C(=O)/C(=C/N2N=C(c3ccc(Cl)cc3)CC2c2ccc(OC)cc2)SC1=S (stereo not drawn),98.3%,93%,89%,96%,99.7%,70.4%,74.3%,76.4%,99.7%,108%,77.8%,108%,87.2%,91.9%,95.2%,89.6%,88%,89.3%,92.3%
COc1ccc2nc3ccccc3c(NCc3ccc(C)cc3)c2c1,28.3%,42.1%,30.3%,39%,10%,26.4%,19.3%,15.8%,-40.6% (active),21.6%,2.71% (active),22.1%,33.6%,6.17% (active),48.4%,23.6%,10.7%,-7.97% (active),28.7%
C[C@H](NC(=O)c1snnc1C1CC1)c1c(F)cccc1Cl,97.3%,96.1%,123%,107%,110%,94.2%,101%,112%,219%,127%,115%,119%,105%,-22.6% (active),114%,96.8%,96.6%,115%,116%
c1coc(CNc2c3ccccc3nc3ccccc23)c1,63.6%,62.9%,65%,69.6%,56.5%,47.3%,61.9%,65.7%,35.2%,76%,44.7%,90.4%,60.5%,61.5%,85.7%,53.9%,65.9%,81.7%,79.7%
O=C(CC(=O)c1cccc(Cl)c1)c1cccc(Cl)c1,28.4%,41.5%,47.9%,22.1%,21.6%,38.5%,57.7%,43%,46.9%,42.6%,20.8%,64.5%,45.2%,61.9%,51.4%,26.8%,41.4%,52.7%,37.3%
CCn1c(=O)c(C(=O)NCCCO)c(O)c2ccccc21,110%,99.1%,134%,101%,111%,101%,103%,106%,110%,122%,89.9%,123%,106%,-24.8% (active),94.3%,110%,96.8%,125%,124%
C#CCNc1nc(NCCNC(=O)CCl)nc(N(C)CCCCc2ccccc2)n1,84.7%,71%,96.4%,94.3%,107%,25.4%,119%,97.5%,91.2%,101%,95.1%,60.3%,90.7%,93.5%,94%,99.4%,106%,113%,78.5%
COc1cc(/C=C\c2cc(/C=C\c3ccc(O)c(OC)c3)n(C(=O)Nc3ccc(C(F)(F)F)cc3)n2)ccc1O,51.3%,82.7%,82.7%,62.9%,18.3%,7.32% (active),43%,20.1%,51.3%,47.6%,9.45% (active),52.3%,54.8%,22.7%,37.1%,83.4%,29%,25%,29.5%
O=C(CSc1nnc(Cc2ccccc2Nc2c(Cl)cccc2Cl)n1-c1ccccc1)N1N=C(c2ccc3ccccc3c2)CC1c1ccc(Cl)cc1 (stereo not drawn),96.2%,98.8%,90.7%,92.7%,106%,66.1%,96.3%,95.9%,102%,94.3%,101%,95.4%,104%,124%,89.1%,100%,106%,117%,98.4%
CCSc1cnnc2ccccc12,101%,101%,118%,104%,118%,97.8%,108%,109%,111%,113%,85.7%,124%,103%,123%,102%,117%,106%,113%,105%
COc1cc(C2CC(c3ccc(C)cc3)=NN2C=O)ccc1Oc1nc2c(c(=O)n(C)c(=O)n2C)n1C (stereo not drawn),85.3%,84%,60.8%,115%,98.6%,98.3%,52%,110%,110%,64.5%,88.3%,87.8%,84.8%,98.6%,58.1%,69.8%,116%,-31.3% (active),77.5%
